Among the data in PubChem BioAssay (NCI) are growth inhibition values, retold here.

Test [1] in a line: NCI Yeast Anticancer Drug Screen. Data for the rad50 strain (AID 155).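 Also: 0% = growth of vehicle-only cultures of the same strain.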 The settings on record: S. cerevisiae rad50 strain growth inhibition, active compounds read high. Put shortly: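 Inhibition values express reduced yeast growth in compound-treated cultures relative to vehicle-treated controls.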
A short description of test [2]: NCI Yeast Anticancer Drug Screen. Data for the mec2-1 strain (AID 157). The settings on record: S. cerevisiae mec2-1 strain, active compounds read high. The procedure, abridged:
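Mutant yeast (mec2-1) grown with compound; growth inhibition relative to vehicle control reported.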

The nature of test [3]: NCI Yeast Anticancer Drug Screen. Data for the sgs1 mgt1 strain (AID 161).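 Also: 0% = growth of cultures given vehicle only.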 The settings on record: S. cerevisiae sgs1 mgt1 strain, active compounds read high. The procedure, abridged:
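Percent growth inhibition was derived by comparing compound-exposed mutant yeast with vehicle-exposed cultures. The strain carries alterations in DNA damage repair.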

A short description of test [4]: NCI Yeast Anticancer Drug Screen. Data for the cln2 rad14 strain (AID 165).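 Also: 0% = growth equal to vehicle treated cultures.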 To be noted: S. cerevisiae cln2 rad14 strain, active compounds read high. Put shortly: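 Readout is yeast growth inhibition versus vehicle-treated controls, using a strain with cln2 and rad14 alterations exposed to compound.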
A short description of test [5]: NCI Yeast Anticancer Drug Screen. Data for the bub3 strain (AID 167). The settings on record: S. cerevisiae bub3 mutant strain, active compounds read high. The procedure, abridged:
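Steps: expose the mutant yeast strain to compound; grow alongside vehicle-treated cultures; measure growth; express inhibition against the vehicle cultures.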

Test [6] is described as follows: NCI Yeast Anticancer Drug Screen. Data for the mlh1 rad18 strain (AID 175). The settings on record: S. cerevisiae mlh1 rad18 strain growth inhibition, active compounds read high. The procedure, abridged:
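Genetically defined yeast (DNA repair-deficient) exposed to compounds; growth inhibition determined relative to vehicle.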

[7] abbreviates: at 5.0 µM (retest, dose inferred, filed as 0.5).
The mark [8] stands for this setting: at 50.0 µM (retest, dose inferred, filed as 5.0).

Compounds without any hit were thinned out: in the full panel of roughly 79,000, 15% have a hit. Unmarked numbers belong to inactive results. The source made the active and inactive calls. Rule as the data show it: active = growth inhibition above about 70%; inactive = the rest.

On to `CCC(C)N(C(=O)c1ccccc1)c1ccccc1` (stereo not given), for which the growth inhibition in test [1] (setting [7]) was -1%; in test [1] (setting [8]), -2%; in test [1] (at 50.0 µM), 2.8%; in test [2] (setting [7]), 1%; in test [2] (setting [8]), -1%; in test [2] (at 50.0 µM), 6.15%. For the same compound, the growth inhibition was 2% in test [3] (setting [7]); -3% in test [3] (setting [8]); -7.35% in test [3] (at 50.0 µM); 0% in test [4] (setting [7]); 3% in test [4] (setting [8]); 39.8% in test [4] (at 50.0 µM). Moreover, the growth inhibition in test [5] (setting [7]) is -3%; in test [5] (setting [8]), -1%; in test [5] (at 50.0 µM), -4.45%; in test [6] (setting [7]) it was -3%; in test [6] (setting [8]), 2%; in test [6] (at 50.0 µM), -3.65%.

For the compound `CCCCCCCCCCCCNCC(=O)O`, the growth inhibition in test [1] (setting [7]) was -2%; in test [1] (setting [8]), 80% (active); in test [1] (at 50.0 µM), 92.9% (active); in test [2] (setting [7]), 1%; in test [2] (setting [8]) it was 60%; in test [2] (at 50.0 µM), 87.6% (active). Also, the growth inhibition in test [3] (setting [7]) was 3%; in test [3] (setting [8]) it was 23%; in test [3] (at 50.0 µM), 74.5% (active); in test [4] (setting [7]), 1%; in test [4] (setting [8]) it was 53%; in test [4] (at 50.0 µM), -6.3%. Also, the growth inhibition was 7% in test [5] (setting [7]); 67% in test [5] (setting [8]); 92.2% (active) in test [5] (at 50.0 µM); 3% in test [6] (setting [7]); 55% in test [6] (setting [8]); 92% (active) in test [6] (at 50.0 µM).

Consider `NNc1ccc2ccccc2n1`, for which the growth inhibition is -4% in test [1] (setting [7]); 98% (active) in test [1] (setting [8]); 87.5% (active) in test [1] (at 50.0 µM); 1% in test [2] (setting [7]); 93% (active) in test [2] (setting [8]); 52.5% in test [2] (at 50.0 µM). The growth inhibition in test [3] (setting [7]) is 3%; in test [3] (setting [8]) it was 99% (active); in test [3] (at 50.0 µM), 46.2%; in test [4] (setting [7]), 6%; in test [4] (setting [8]), 52%; in test [4] (at 50.0 µM), 86.9% (active). Moreover, the growth inhibition in test [5] (setting [7]) is 14%; in test [5] (setting [8]) it was 99% (active); in test [5] (at 50.0 µM), 93.2% (active); in test [6] (setting [7]), 19%; in test [6] (setting [8]), 99% (active); in test [6] (at 50.0 µM), 93.4% (active).

As to `Cc1ccc(S(=O)(=O)S/C(=N\c2ccccn2)Nc2ccccn2)cc1`, the growth inhibition is 75% (active) in test [1] (setting [7]); 21% in test [1] (setting [8]); 38.9% in test [1] (at 50.0 µM); 72% (active) in test [2] (setting [7]); 32% in test [2] (setting [8]); 39.9% in test [2] (at 50.0 µM). Further, the growth inhibition is 90% (active) in test [3] (setting [7]); 5% in test [3] (setting [8]); 58.6% in test [3] (at 50.0 µM); 14% in test [4] (setting [7]); 16% in test [4] (setting [8]); 3% in test [4] (at 50.0 µM). For the same compound, the growth inhibition is 95% (active) in test [5] (setting [7]); 11% in test [5] (setting [8]); 14% in test [5] (at 50.0 µM); 85% (active) in test [6] (setting [7]); 29% in test [6] (setting [8]); 52.1% in test [6] (at 50.0 µM).

With `O=c1cccccc1[O-].O=c1cccccc1[O-].O=c1cccccc1[O-].[La+3]`, the growth inhibition in test [1] (setting [7]) was 87% (active); in test [1] (setting [8]), 87% (active); in test [1] (at 50.0 µM), 90.8% (active); in test [2] (setting [7]) it was 52%; in test [2] (setting [8]), 52%; in test [2] (at 50.0 µM), 91.8% (active). In addition, the growth inhibition in test [3] (setting [7]) is 92% (active); in test [3] (setting [8]) it was 92% (active); in test [3] (at 50.0 µM), 87.5% (active); in test [4] (setting [7]), 59%; in test [4] (setting [8]), 59%; in test [4] (at 50.0 µM) it was 89.8% (active). For the same compound, the growth inhibition in test [5] (setting [7]) was 26%; in test [5] (setting [8]), 26%; in test [5] (at 50.0 µM), 90.7% (active); in test [6] (setting [7]), 74% (active); in test [6] (setting [8]), 74% (active); in test [6] (at 50.0 µM), 88.6% (active).

As to `COc1ccccc1/C=N/Nc1nnc(N/N=C/c2ccccc2OC)c2ccccc12`, the growth inhibition in test [1] (setting [7]) is -1%; in test [1] (setting [8]) it was 56%; in test [1] (at 50.0 µM), 74.6% (active); in test [2] (setting [7]), 13%; in test [2] (setting [8]), 73% (active); in test [2] (at 50.0 µM), 95.8% (active). Moreover, the growth inhibition was 10% in test [3] (setting [7]); 89% (active) in test [3] (setting [8]); 58% in test [3] (at 50.0 µM); -8% in test [4] (setting [7]); 82% (active) in test [4] (setting [8]); 97.3% (active) in test [4] (at 50.0 µM). The growth inhibition is -5% in test [5] (setting [7]); 94% (active) in test [5] (setting [8]); 96.2% (active) in test [5] (at 50.0 µM); -5% in test [6] (setting [7]); 99% (active) in test [6] (setting [8]); 93.4% (active) in test [6] (at 50.0 µM).

For `CCc1cc(CC)c(-c2ccco2)c(COC(=O)NC)c1`, the growth inhibition in test [1] (setting [7]) is -1%; in test [1] (setting [8]) it was 68%; in test [1] (at 50.0 µM) it was 95.4% (active); in test [2] (setting [7]) it was -3%; in test [2] (setting [8]) it was 64%; in test [2] (at 50.0 µM), 94.2% (active). In addition, the growth inhibition is -4% in test [3] (setting [7]); 78% (active) in test [3] (setting [8]); 94.3% (active) in test [3] (at 50.0 µM); -7% in test [4] (setting [7]); 25% in test [4] (setting [8]); 77.4% (active) in test [4] (at 50.0 µM). In addition, the growth inhibition is -8% in test [5] (setting [7]); 72% (active) in test [5] (setting [8]); 96% (active) in test [5] (at 50.0 µM); -1% in test [6] (setting [7]); 86% (active) in test [6] (setting [8]); 96.3% (active) in test [6] (at 50.0 µM).

Consider `N#CSCC(=O)c1ccc2ccccc2c1`, for which the growth inhibition in test [1] (setting [7]) is 67%; in test [1] (setting [8]) it was 99% (active); in test [1] (at 50.0 µM), 90.8% (active); in test [2] (setting [7]), 71% (active); in test [2] (setting [8]), 99% (active); in test [2] (at 50.0 µM), 92.1% (active). Also, the growth inhibition in test [3] (setting [7]) is 97% (active); in test [3] (setting [8]), 99% (active); in test [3] (at 50.0 µM), 93.5% (active); in test [4] (setting [7]), 68%; in test [4] (setting [8]), 98% (active); in test [4] (at 50.0 µM), 91% (active). Also, the growth inhibition in test [5] (setting [7]) is 97% (active); in test [5] (setting [8]) it was 98% (active); in test [5] (at 50.0 µM) it was 90.5% (active); in test [6] (setting [7]), 57%; in test [6] (setting [8]), 99% (active); in test [6] (at 50.0 µM) it was 91.3% (active).

Regarding `O=c1c2[nH]c3cccc(Cl)c3c2cnn1-c1ccc(F)cc1`, the growth inhibition was 4% in test [1] (setting [7]); 47% in test [1] (setting [8]); 96.7% (active) in test [1] (at 50.0 µM); 2% in test [2] (setting [7]); 74% (active) in test [2] (setting [8]); 97.2% (active) in test [2] (at 50.0 µM). Also, the growth inhibition in test [3] (setting [7]) is 9%; in test [3] (setting [8]) it was 35%; in test [3] (at 50.0 µM), 96.6% (active); in test [4] (setting [7]), 2%; in test [4] (setting [8]), 85% (active); in test [4] (at 50.0 µM) it was 94.5% (active). For the same compound, the growth inhibition is 2% in test [5] (setting [7]); 53% in test [5] (setting [8]); 98% (active) in test [5] (at 50.0 µM); -2% in test [6] (setting [7]); 79% (active) in test [6] (setting [8]); 97% (active) in test [6] (at 50.0 µM).

For the compound `O=C(CN1CCCC1)Nc1nc(-c2ccc(Cl)cc2)cs1`, the growth inhibition in test [1] (setting [7]) was 55%; in test [1] (setting [8]), 69%; in test [1] (at 50.0 µM), 50.5%; in test [2] (setting [7]) it was 37%; in test [2] (setting [8]), 53%; in test [2] (at 50.0 µM), 35.7%. Further, the growth inhibition in test [3] (setting [7]) is 54%; in test [3] (setting [8]) it was 87% (active); in test [3] (at 50.0 µM), 67.5%; in test [4] (setting [7]) it was 39%; in test [4] (setting [8]), 57%; in test [4] (at 50.0 µM), 48.3%. Besides, the growth inhibition in test [5] (setting [7]) was 45%; in test [5] (setting [8]) it was 88% (active); in test [5] (at 50.0 µM) it was 67.6%; in test [6] (setting [7]), 65%; in test [6] (setting [8]) it was 82% (active); in test [6] (at 50.0 µM) it was 64.2%.
